For four compounds, potency estimated from few doses results are on record in PMC11062922 (Nature Chemical Biology, 2023).

Each structure is given as a SMILES string.

Test [1] has as its system CAMKK2. Details: species or system human, MV4-11 + K-562 + COLO205 + SK-N-BE2 + OVCAR-8. To be noted: read-out: apparent Kd; compound concentrations: 100 nM and 1000 nM (sheet 'Samples'), CATDS: 3.10077731514018E-2; n = 1.
The test system of test [2] is CLK1. Details: species or system human, MV4-11 + K-562 + COLO205 + SK-N-BE2 + OVCAR-8. To be noted: read-out: apparent Kd; compound concentrations: 100 nM and 1000 nM (sheet 'Samples'), CATDS: 5.1220055062038403E-2; n = 1.
The test system of test [3] is CLK4. Details: species or system human, MV4-11 + K-562 + COLO205 + SK-N-BE2 + OVCAR-8. As to conditions: read-out: apparent Kd; compound concentrations: 100 nM and 1000 nM (sheet 'Samples'), CATDS: 6.3001679315381406E-2; n = 1.
Test [4] concerns CSNK1D. More on the design: species or system human, MV4-11 + K-562 + COLO205 + SK-N-BE2 + OVCAR-8. To be noted: read-out: apparent Kd; compound concentrations: 100 nM and 1000 nM (sheet 'Samples'), CATDS: 3.1213203175664998E-2; n = 1.
Test [5] concerns EIF2AK1. More on the design: species or system human, MV4-11 + K-562 + COLO205 + SK-N-BE2 + OVCAR-8. To be noted: read-out: apparent Kd; compound concentrations: 100 nM and 1000 nM (sheet 'Samples'), CATDS: 3.5611911741364403E-2; n = 1.
Test [6] deals with FER. Details: species or system human, MV4-11 + K-562 + COLO205 + SK-N-BE2 + OVCAR-8. To be noted: read-out: apparent Kd; compound concentrations: 100 nM and 1000 nM (sheet 'Samples'), CATDS: 4.34234720684002E-2; n = 1.
Test [7] concerns GAK. More on the design: species or system human, MV4-11 + K-562 + COLO205 + SK-N-BE2 + OVCAR-8. As to conditions: read-out: apparent Kd; compound concentrations: 100 nM and 1000 nM (sheet 'Samples'), CATDS: 0.16140378921040499; n = 1.
Test [8] relates to IGF1R. Details: species or system human, MV4-11 + K-562 + COLO205 + SK-N-BE2 + OVCAR-8. To be noted: read-out: apparent Kd; compound concentrations: 100 nM and 1000 nM (sheet 'Samples'), CATDS: 3.6183356665864301E-2; n = 1.
Test [9] has as its system INSR. More on the design: species or system human, MV4-11 + K-562 + COLO205 + SK-N-BE2 + OVCAR-8. To be noted: read-out: apparent Kd; compound concentrations: 100 nM and 1000 nM (sheet 'Samples'), CATDS: 4.1283599015515197E-2; n = 1.
Test [10] deals with MAPK10. Details: species or system human, MV4-11 + K-562 + COLO205 + SK-N-BE2 + OVCAR-8. To be noted: read-out: apparent Kd; compound concentrations: 100 nM and 1000 nM (sheet 'Samples'), CATDS: 0.121038756107581; n = 1.
For test [11], the system named is MAPK8. More on the design: species or system human, MV4-11 + K-562 + COLO205 + SK-N-BE2 + OVCAR-8. To be noted: read-out: apparent Kd; compound concentrations: 100 nM and 1000 nM (sheet 'Samples'), CATDS: 0.11476451358793401; n = 1.
For test [12], the system named is MAPK9. Details: species or system human, MV4-11 + K-562 + COLO205 + SK-N-BE2 + OVCAR-8. To be noted: read-out: apparent Kd; compound concentrations: 100 nM and 1000 nM (sheet 'Samples'), CATDS: 6.9052364835720206E-2; n = 1.
Test [13] concerns NUAK1. More on the design: species or system human, MV4-11 + K-562 + COLO205 + SK-N-BE2 + OVCAR-8. As to conditions: read-out: apparent Kd; compound concentrations: 100 nM and 1000 nM (sheet 'Samples'), CATDS: 3.4302390396245802E-2; n = 1.
The test system of test [14] is PRKD2. More on the design: species or system human, MV4-11 + K-562 + COLO205 + SK-N-BE2 + OVCAR-8. To be noted: read-out: apparent Kd; compound concentrations: 100 nM and 1000 nM (sheet 'Samples'), CATDS: 3.5974174305942498E-2; n = 1.
Test [15] concerns PRKD3. Details: species or system human, MV4-11 + K-562 + COLO205 + SK-N-BE2 + OVCAR-8. To be noted: read-out: apparent Kd; compound concentrations: 100 nM and 1000 nM (sheet 'Samples'), CATDS: 3.1846341330559601E-2; n = 1.
Test [16] deals with PTK2B. More on the design: species or system human, MV4-11 + K-562 + COLO205 + SK-N-BE2 + OVCAR-8. To be noted: read-out: apparent Kd; compound concentrations: 100 nM and 1000 nM (sheet 'Samples'), CATDS: 8.6310597132222E-2; n = 1.
In test [17] the test system is PTK2. More on the design: species or system human, MV4-11 + K-562 + COLO205 + SK-N-BE2 + OVCAR-8. To be noted: read-out: apparent Kd; compound concentrations: 100 nM and 1000 nM (sheet 'Samples'), CATDS: 5.1603916843062203E-2; n = 1.
In test [18] the target is Q6ZSR9 (human, UniProt Q6ZSR9). Details: species or system MV4-11 + K-562 + COLO205 + SK-N-BE2 + OVCAR-8. As to conditions: read-out: apparent Kd; compound concentrations: 100 nM and 1000 nM (sheet 'Samples'), CATDS: 3.1507778196600798E-2; n = 1.
Q6ZSR9, sequence (Q6ZSR9 whole entry, looked up): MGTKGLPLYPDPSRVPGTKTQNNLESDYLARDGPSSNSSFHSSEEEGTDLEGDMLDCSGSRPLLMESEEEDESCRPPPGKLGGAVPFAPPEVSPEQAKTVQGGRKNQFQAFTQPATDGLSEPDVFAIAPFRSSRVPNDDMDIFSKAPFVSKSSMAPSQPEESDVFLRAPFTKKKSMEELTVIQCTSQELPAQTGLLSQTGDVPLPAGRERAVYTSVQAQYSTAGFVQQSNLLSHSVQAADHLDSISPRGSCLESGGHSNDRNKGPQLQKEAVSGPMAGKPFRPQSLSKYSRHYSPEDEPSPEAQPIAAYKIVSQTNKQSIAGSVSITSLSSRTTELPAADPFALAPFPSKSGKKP
Test [19] has as its system RPS6KA1. More on the design: species or system human, MV4-11 + K-562 + COLO205 + SK-N-BE2 + OVCAR-8. To be noted: read-out: apparent Kd; compound concentrations: 100 nM and 1000 nM (sheet 'Samples'), CATDS: 3.19128363140119E-2; n = 1.
Test [20] concerns TNK1. Details: species or system human, MV4-11 + K-562 + COLO205 + SK-N-BE2 + OVCAR-8. To be noted: read-out: apparent Kd; compound concentrations: 100 nM and 1000 nM (sheet 'Samples'), CATDS: 0.144330390511521; n = 1.
Test [21] has as its system TTK. More on the design: species or system human, MV4-11 + K-562 + COLO205 + SK-N-BE2 + OVCAR-8. As to conditions: read-out: apparent Kd; compound concentrations: 100 nM and 1000 nM (sheet 'Samples'), CATDS: 8.7899385258393206E-2; n = 1.
Test [22] relates to CDC42BPG. More on the design: species or system human, MV4-11 + K-562 + COLO205 + SK-N-BE2 + OVCAR-8. To be noted: read-out: apparent Kd; compound concentrations:100 nM and 1000 nM (sheet 'Samples'); n = 1.
The subject of test [23] is EGFR. More on the design: species or system human, MV4-11 + K-562 + COLO205 + SK-N-BE2 + OVCAR-8. To be noted: read-out: apparent Kd; compound concentrations: 100 nM and 1000 nM (sheet 'Samples'), CATDS: 0.39562285113590601; n = 1.
In test [24] the test system is FLT3. More on the design: species or system human, MV4-11 + K-562 + COLO205 + SK-N-BE2 + OVCAR-8. To be noted: read-out: apparent Kd; compound concentrations:100 nM and 1000 nM (sheet 'Samples'); n = 1.
Test [25] has as its system HSPE1. More on the design: species or system human, MV4-11 + K-562 + COLO205 + SK-N-BE2 + OVCAR-8. To be noted: read-out: apparent Kd; compound concentrations:100 nM and 1000 nM (sheet 'Samples'); n = 1.
Test [26] concerns CDC42BPB. Details: species or system human, MV4-11 + K-562 + COLO205 + SK-N-BE2 + OVCAR-8. To be noted: read-out: apparent Kd; compound concentrations:100 nM and 1000 nM (sheet 'Samples'); n = 1.
Test [27] relates to PKN1. Details: species or system human, MV4-11 + K-562 + COLO205 + SK-N-BE2 + OVCAR-8. As to conditions: read-out: apparent Kd; compound concentrations:100 nM and 1000 nM (sheet 'Samples'); n = 1.
The test system of test [28] is PRKACA. More on the design: species or system human, MV4-11 + K-562 + COLO205 + SK-N-BE2 + OVCAR-8. To be noted: read-out: apparent Kd; compound concentrations:100 nM and 1000 nM (sheet 'Samples'); n = 1.
Test [29] has as its system PRKACB. More on the design: species or system human, MV4-11 + K-562 + COLO205 + SK-N-BE2 + OVCAR-8. As to conditions: read-out: apparent Kd; compound concentrations:100 nM and 1000 nM (sheet 'Samples'); n = 1.
Test [30] has as its system PRKG1. Details: species or system human, MV4-11 + K-562 + COLO205 + SK-N-BE2 + OVCAR-8. As to conditions: read-out: apparent Kd; compound concentrations:100 nM and 1000 nM (sheet 'Samples'); n = 1.
Test [31] has as its system PRKX;PRKY. Details: species or system human, MV4-11 + K-562 + COLO205 + SK-N-BE2 + OVCAR-8. As to conditions: read-out: apparent Kd; compound concentrations:100 nM and 1000 nM (sheet 'Samples'); n = 1.
The test system of test [32] is ROCK1. More on the design: species or system human, MV4-11 + K-562 + COLO205 + SK-N-BE2 + OVCAR-8. As to conditions: read-out: apparent Kd; compound concentrations:100 nM and 1000 nM (sheet 'Samples'); n = 1.
In test [33] the test system is ROCK2. More on the design: species or system human, MV4-11 + K-562 + COLO205 + SK-N-BE2 + OVCAR-8. To be noted: read-out: apparent Kd; compound concentrations:100 nM and 1000 nM (sheet 'Samples'); n = 1.
Test [34] deals with RPS6KB1. More on the design: species or system human, MV4-11 + K-562 + COLO205 + SK-N-BE2 + OVCAR-8. To be noted: read-out: apparent Kd; compound concentrations:100 nM and 1000 nM (sheet 'Samples'); n = 1.

As for `COc1cc(N2CCN(C(C)C)CC2)ccc1Nc1nc(Nc2ccc(F)cc2C(N)=O)c2cc[nH]c2n1` [GSK1220512A], the potency estimated from few doses in test [1] was 2210 nM; in [2], 361 nM; in test [3], 213 nM; in test [4], 2140 nM; in test [5], 1180 nM; in test [6], 587 nM. Further, the potency estimated from few doses in test [7] is 38 nM; in test [8], 1110 nM; in test [9], 691 nM; in test [10], 59.2 nM; in test [11], 64.7 nM; in [12], 172 nM. The potency estimated from few doses in test [13] is 1380 nM; in [14], 1130 nM; in test [15] it was 1930 nM; in test [16] it was 108 nM; in test [17], 354 nM; in test [18], 2040 nM. Besides, the potency estimated from few doses in [19] was 1910 nM; in test [20] it was 44.9 nM; in test [21], 104 nM.

Turning to `CS(=O)(=O)CCNCc1ccc(-c2ccc3ncnc(Nc4ccc(OCc5cccc(C(F)(F)F)c5)cc4)c3c2)o1.Cl` [GW567808A], the potency estimated from few doses is 1820 nM in [22], 995 nM in test [23] and 1430 nM in [24].

As to `O=C(Nc1n[nH]c2nc(-c3ccccc3)ccc12)C1CC1` [SB-708999], the potency estimated from few doses was 1760 nM in test [22] and 296 nM in [25].

For `Cl.Cl.NC[C@H](Cc1ccc(C(F)(F)F)cc1)NC(=O)c1cc(Br)c(-c2ccnc3[nH]ccc23)s1.NC[C@H](Cc1ccc(C(F)(F)F)cc1)NC(=O)c1cc(Br)c(-c2ccnc3[nH]ccc23)s1` [GSK1487252A], the potency estimated from few doses in test [26] is 2460 nM; in [27], 2080 nM; in test [28], 20.5 nM; in test [29] it was 60.6 nM; in test [30], 30.2 nM; in [31], 593 nM. Also, the potency estimated from few doses in test [32] was 217 nM; in [33] it was 180 nM; in [34] it was 461 nM.
